Hit rate of the full screen: of about 94,000 compounds, about 6,200 (6.6%) were called active. Roughly 31% stayed inconclusive and do not appear here. Only a selection was taken, and actives are over-represented in it overall. A number with no mark means an inactive call. Calls come from the whole dose curve; as a rule, active = well fitted inhibition curve with a large enough effect; inconclusive = small, poorly fitted or top-dose-only effect; inactive = flat fitted curve, though single readings scatter.
Assay: Cytotoxic Profiling in HEK 293 Cell Line of Diverse Libraries Using Quantitative High-Throughput Screening; note: nearly all actives have a fitted effect of over 60% in size
Settings: HEK 293 viability, ATP luminescence (CellTiter-Glo), 48-72 h; series mostly up to 115 µM; activity change, negative = cytotoxicity: at the top concentration
How it was run: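 HEK 293 cells seeded at 250 cells/well were exposed to compound for 48 or 72 hr at 37 degree Celsius. Viability taken as ATP content by CellTiter-Glo luminescence.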
% is set by controls: 0 for no effect and ±100 for the full control effect; potency is the fitted concentration of half-maximal effect.

SMILES | outcome | activity change, negative = cytotoxicity | Potency
O=C1CCN(Cc2ccncc2)CCCC(C(=O)Nc2cccc(F)c2)CCN1 (centres undefined) | – | -1.43% | –
COc1ccc(CNC(=O)N2CCC3(CC2)CC(OCC2CC2)CCO3)cc1 (centres undefined) | – | -2.8% | –
CNC(=O)N1CCC2(CC1)CC(Cc1cccc(F)c1)CCO2 (centres undefined) | – | -28.8% | –
O=C(c1cccc(Br)c1)N1CCN(C2CCN(Cc3ccccn3)C2=O)CC1 (centres undefined) | – | -2.68% | –
O=C(c1ccc2nnc(C3CC3)n2c1)N1CCOCC1 | – | 0.449% [at 172 µM] | –
COc1ccc(CNC(=O)[C@@H]2CCC[C@@H](NCc3nccs3)CN(C)C(=O)C2)cc1 | – | -2.3% [at 172 µM] | –
Cc1noc(C)c1[S+](=O)([O-])N(C)Cc1cccn1C | – | 2.89% [at 172 µM] | –
COCCNC(=O)[C@H]1C[C@H](Oc2cccnc2)CN1C(=O)NC1CCCCC1 | – | -13.6% | –
COc1ccc(-c2cc(N3CCCC(NC(=O)c4cccc(Cl)c4)C3)n[nH]2)cc1 (centres undefined) | – | – | 44.7 µM (active)
CCOc1ccccc1C(=O)N1CCC(N2CC3CC(C2)[C@H]2CCCC(=O)N2C3)CC1 (some centres undefined) | – | -0.534% | –
O=C(Nc1ccccc1Cl)N1CCC(Oc2ncccc2C(=O)N2CCCCC2)C1 (centres undefined) | inactive | – | –
O=C(Cn1c(=O)oc2ccccc21)NC1CCc2nn(CC3CC3)c(=O)n2CC1 (centres undefined) | – | -3.93% | –
COc1ccc(-c2nc3c(c(=O)[nH]2)CCN(C(=O)Cc2ccc(OC)c(Cl)c2)C3)cc1 | – | 6.92% | –
Cc1cc(C)n(C2CN(c3cc(C4CC(O)C4)nc(C)n3)C2)n1 (centres undefined) | – | 3.05% | –
O=C(c1ccc(Cn2cccn2)o1)N1CCn2nc(C(O)CO)cc2C1 (centres undefined) | – | 3.08% | –
CC(C)Cc1ccc(CN2CCC3(CC2)Cc2ccccc2CNC3=O)cc1 | – | – | 22.4 µM (active)
Fc1ccc(Nc2nc(-c3ccccc3F)no2)cc1 | – | – | 39.8 µM (active)
COc1ccc(-c2cccc(C(=O)NC3CC3)c2)nn1 | – | -19.7% [at 172 µM] | –
COCCC1(CO)CCCN(C(=O)Cn2cc(C)c(=O)[nH]c2=O)C1 (centres undefined) | – | 3.68% | –
O=C(NC1CCN(c2cc(C(F)(F)F)ncn2)CC1)c1ccc(F)cc1 | – | 3.44% | –
CN(C)C(=O)N1CCN(C(=O)c2cccc(-c3ccccn3)c2)CC1 | – | -14.7% [at 172 µM] | –
O=C(COc1ccc(NC(=O)C2CC2)cn1)NCc1ccc(F)cc1F | – | 3.7% | –
CN1C(=O)c2cccn2CC1C(=O)NC1CCN(Cc2ccccc2)CC1 (centres undefined) | – | -2.33% | –
O=C(c1cnccn1)N1CCC(NCc2cc3n(n2)CCCNC3)CC1 | – | -0.759% | –
Cc1noc(C)c1[S+](=O)([O-])N1CCn2c(nnc2C2CCCNC2)C1 (centres undefined) | – | -2.98% | –

SMILES | outcome | activity change, negative = cytotoxicity | Potency
N[C@@H]1CCN(Cc2cccc(Oc3ccc(F)cc3)c2)C[C@H]1O | – | – | 79.4 µM (active)
CCNC(=O)[C@@H]1C[C@H](n2cc(CN(C)C(=O)OC)nn2)CN1 | – | 0.184% | –
NC(=O)c1ccc(OC2CCN(C(=O)c3ccc(F)cc3)CC2)nc1 | – | -29.6% | –
Cc1ccc(C)c(NC(=O)Cn2nc3n(c2=O)CCCCC3)c1 | – | 1.83% | –
Cc1cccc(CC(=O)N2CCC(c3n[nH]c(=O)n3-c3ccccc3)CC2)c1 | – | 2.17% | –
CC(c1cccs1)N(C)Cc1ccncc1 (centres undefined) | – | -4% [at 172 µM] | –
O=C(Nc1ccc(Oc2ccccc2)cc1)O[C@@H]1CO[C@H]2[C@@H]1OC[C@@H]2NS(=O)(=O)c1cccs1 | – | – | 39.8 µM (active)
Cc1ccc(CN2CCN(c3nc4ccccc4o3)CC2CCO)cc1 (centres undefined) | – | – | 44.7 µM (active)
Cc1nn2c(c1-c1ccccc1-c1ccccc1)N(C(=O)CN1CCOCC1)CCC2 | – | -19.4% [at 172 µM] | –
CN1CCCN(C(=O)c2cc(F)ccc2F)c2ccccc21 | inactive | – | –
CCCNC(=O)C(NC(=O)c1cccc(C)c1)C1CCN(C(=O)CCc2ccccc2)CC1 (centres undefined) | – | -7.6% | –
COC(=O)[C@H](Cc1ccc(OC)cc1)NC(=O)[C@H]1CN(S(=O)(=O)c2ccccc2)CCN1C(C)=O | – | -2.68% | –
CN1Cc2ncnc(N3CCCCC3)c2CN(c2ccccc2)C1=O | – | -7.24% [at 172 µM] | –
O=C(N[C@@H]1CN(Cc2cccnc2)C[C@H]1CO)c1cccnc1 | – | -8.4% | –
CC1CCN(c2ccc(CNC(=O)CN3CCCc4nc(C5CC5)ncc4C3=O)cc2)CC1 | – | -1.31% | –
COC(=O)[C@H](Cc1ccc(OC)cc1)NC(=O)[C@H]1CN(C(=O)c2cccnc2)CCN1C(=O)NC1CCCCC1 | – | -0.0528% | –
CN(C)CCNC(=O)C[C@@H]1c2nc(NC(=O)c3ccc(C(C)(C)C)cc3)sc2C[C@@H]2[C@](C)(CO)[C@H](O)CC[C@]21C | – | – | 31.6 µM (active)
Cc1cnc(CC2CCN(S(=O)(=O)c3ccc(C#N)cc3)C2)n1Cc1ccccc1 (centres undefined) | – | – | 44.7 µM (active)
Cn1cnc(S(=O)(=O)N[C@@H]2CCOC[C@H]2Oc2ccc(C(N)=O)cc2)c1 | – | 3.24% | –
COCC(=O)Nc1ccc2c(c1)CN(Cc1ccccc1F)C(=O)C(C)O2 (centres undefined) | – | -28.2% | –
O=C(N1CCCC(Cc2nc(C3CCOCC3)no2)C1)C1(c2ccccc2)CC1 (centres undefined) | – | -16.5% | –
Cc1cc2occ(CC(=O)N3CC[C@](C)(O)[C@@H](O)C3)c2cc1Cl | – | -2.57% | –
COc1ccc(N2CC(c3noc(-c4ccc(C(C)(C)C)cc4)n3)CC2=O)cc1 (centres undefined) | – | – | 44.7 µM (active)
O=C1NCCCCCCN(C(=O)Cc2cccnc2)[C@@H]2C[C@@H](c3nc(-c4cnccn4)no3)C[C@H]12 | inactive | – | –

Source: PubChem BioAssay AID1345083 (National Center for Advancing Translational Sciences (NCATS), 2018)
